Source: the supplement of paper PMC10849652
The full data set covers some 7,900 targets. This sample favours those with a hit. About 0.6% of all pairs of compound and target were hits.

compound: Cn1cc(-c2ccc3nnc(C(F)(F)c4ccc5ncccc5c4)n3n2)cn1; assay: log2 fold change, soluble protein after heating vs DMSO (PISA); higher = thermal stabilisation; K562 cells, 10 uM, 30 min; active = over 0.2 and 3.5 SD of the protein, either way, in both replicates (recomputed)
Method in brief: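 Soluble protein was quantified by TMTpro 16plex LC-MS/MS after channel sums were equalised. It was obtained as the supernatant after 21,000xg for 90 min from pooled aliquots of K562 cells (2×10^6 cells/mL, 10 μM compound, 30 min) heated for 3 min across 48°C-58°C and extracted in PBS with 0.5% NP-40 at 4°C. Thermal stability values are relative to control samples and come from duplicates. They are given as log2 fold changes.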

UniProt P29084, sequence (P29084 whole entry, looked up): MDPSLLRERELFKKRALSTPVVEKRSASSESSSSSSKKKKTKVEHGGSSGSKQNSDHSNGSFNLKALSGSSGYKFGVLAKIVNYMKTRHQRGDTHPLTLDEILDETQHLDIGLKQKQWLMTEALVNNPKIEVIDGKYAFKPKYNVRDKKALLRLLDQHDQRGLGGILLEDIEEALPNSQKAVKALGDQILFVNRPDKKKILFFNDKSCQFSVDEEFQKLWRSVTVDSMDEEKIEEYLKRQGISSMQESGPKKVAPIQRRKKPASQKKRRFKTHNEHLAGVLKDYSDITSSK
UniProt P21695, sequence (P21695 whole entry, looked up): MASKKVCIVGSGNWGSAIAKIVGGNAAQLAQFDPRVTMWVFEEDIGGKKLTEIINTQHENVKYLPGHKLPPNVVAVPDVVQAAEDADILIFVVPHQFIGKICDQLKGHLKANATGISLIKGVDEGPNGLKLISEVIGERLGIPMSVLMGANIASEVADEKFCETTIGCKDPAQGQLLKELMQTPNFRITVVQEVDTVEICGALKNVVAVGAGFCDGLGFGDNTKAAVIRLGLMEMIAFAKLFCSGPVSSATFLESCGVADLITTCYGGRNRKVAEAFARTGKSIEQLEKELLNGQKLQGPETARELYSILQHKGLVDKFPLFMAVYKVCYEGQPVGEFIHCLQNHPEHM
UniProt P55084, sequence (P55084 whole entry, looked up): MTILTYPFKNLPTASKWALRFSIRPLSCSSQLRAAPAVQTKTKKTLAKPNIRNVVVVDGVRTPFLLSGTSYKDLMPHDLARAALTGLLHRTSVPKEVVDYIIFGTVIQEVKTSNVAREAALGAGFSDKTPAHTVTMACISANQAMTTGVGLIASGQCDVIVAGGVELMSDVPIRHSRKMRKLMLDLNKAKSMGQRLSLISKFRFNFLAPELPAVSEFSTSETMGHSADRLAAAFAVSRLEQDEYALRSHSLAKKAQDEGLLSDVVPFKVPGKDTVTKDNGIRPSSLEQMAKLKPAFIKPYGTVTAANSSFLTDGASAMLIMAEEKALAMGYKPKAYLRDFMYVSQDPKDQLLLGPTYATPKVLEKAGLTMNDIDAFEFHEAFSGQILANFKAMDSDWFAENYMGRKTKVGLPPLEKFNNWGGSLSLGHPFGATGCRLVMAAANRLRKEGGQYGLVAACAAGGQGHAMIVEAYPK
UniProt Q9Y6M1, sequence (Q9Y6M1 whole entry, looked up): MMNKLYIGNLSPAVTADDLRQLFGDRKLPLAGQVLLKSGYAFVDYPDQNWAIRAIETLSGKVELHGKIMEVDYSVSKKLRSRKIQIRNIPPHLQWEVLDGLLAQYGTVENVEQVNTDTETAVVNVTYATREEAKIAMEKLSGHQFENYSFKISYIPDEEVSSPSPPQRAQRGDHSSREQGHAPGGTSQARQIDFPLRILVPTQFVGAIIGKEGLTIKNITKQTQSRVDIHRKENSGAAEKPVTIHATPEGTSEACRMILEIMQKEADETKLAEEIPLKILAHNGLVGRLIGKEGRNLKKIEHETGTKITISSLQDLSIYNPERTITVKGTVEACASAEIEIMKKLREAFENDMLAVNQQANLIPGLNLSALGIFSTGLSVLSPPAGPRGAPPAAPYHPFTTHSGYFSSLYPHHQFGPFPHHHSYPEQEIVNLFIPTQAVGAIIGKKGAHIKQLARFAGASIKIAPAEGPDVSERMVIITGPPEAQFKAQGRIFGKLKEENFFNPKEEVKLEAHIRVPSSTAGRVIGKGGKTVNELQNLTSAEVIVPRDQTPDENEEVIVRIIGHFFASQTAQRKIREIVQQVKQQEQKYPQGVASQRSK
UniProt Q8IWJ2, sequence (Q8IWJ2 whole entry, looked up): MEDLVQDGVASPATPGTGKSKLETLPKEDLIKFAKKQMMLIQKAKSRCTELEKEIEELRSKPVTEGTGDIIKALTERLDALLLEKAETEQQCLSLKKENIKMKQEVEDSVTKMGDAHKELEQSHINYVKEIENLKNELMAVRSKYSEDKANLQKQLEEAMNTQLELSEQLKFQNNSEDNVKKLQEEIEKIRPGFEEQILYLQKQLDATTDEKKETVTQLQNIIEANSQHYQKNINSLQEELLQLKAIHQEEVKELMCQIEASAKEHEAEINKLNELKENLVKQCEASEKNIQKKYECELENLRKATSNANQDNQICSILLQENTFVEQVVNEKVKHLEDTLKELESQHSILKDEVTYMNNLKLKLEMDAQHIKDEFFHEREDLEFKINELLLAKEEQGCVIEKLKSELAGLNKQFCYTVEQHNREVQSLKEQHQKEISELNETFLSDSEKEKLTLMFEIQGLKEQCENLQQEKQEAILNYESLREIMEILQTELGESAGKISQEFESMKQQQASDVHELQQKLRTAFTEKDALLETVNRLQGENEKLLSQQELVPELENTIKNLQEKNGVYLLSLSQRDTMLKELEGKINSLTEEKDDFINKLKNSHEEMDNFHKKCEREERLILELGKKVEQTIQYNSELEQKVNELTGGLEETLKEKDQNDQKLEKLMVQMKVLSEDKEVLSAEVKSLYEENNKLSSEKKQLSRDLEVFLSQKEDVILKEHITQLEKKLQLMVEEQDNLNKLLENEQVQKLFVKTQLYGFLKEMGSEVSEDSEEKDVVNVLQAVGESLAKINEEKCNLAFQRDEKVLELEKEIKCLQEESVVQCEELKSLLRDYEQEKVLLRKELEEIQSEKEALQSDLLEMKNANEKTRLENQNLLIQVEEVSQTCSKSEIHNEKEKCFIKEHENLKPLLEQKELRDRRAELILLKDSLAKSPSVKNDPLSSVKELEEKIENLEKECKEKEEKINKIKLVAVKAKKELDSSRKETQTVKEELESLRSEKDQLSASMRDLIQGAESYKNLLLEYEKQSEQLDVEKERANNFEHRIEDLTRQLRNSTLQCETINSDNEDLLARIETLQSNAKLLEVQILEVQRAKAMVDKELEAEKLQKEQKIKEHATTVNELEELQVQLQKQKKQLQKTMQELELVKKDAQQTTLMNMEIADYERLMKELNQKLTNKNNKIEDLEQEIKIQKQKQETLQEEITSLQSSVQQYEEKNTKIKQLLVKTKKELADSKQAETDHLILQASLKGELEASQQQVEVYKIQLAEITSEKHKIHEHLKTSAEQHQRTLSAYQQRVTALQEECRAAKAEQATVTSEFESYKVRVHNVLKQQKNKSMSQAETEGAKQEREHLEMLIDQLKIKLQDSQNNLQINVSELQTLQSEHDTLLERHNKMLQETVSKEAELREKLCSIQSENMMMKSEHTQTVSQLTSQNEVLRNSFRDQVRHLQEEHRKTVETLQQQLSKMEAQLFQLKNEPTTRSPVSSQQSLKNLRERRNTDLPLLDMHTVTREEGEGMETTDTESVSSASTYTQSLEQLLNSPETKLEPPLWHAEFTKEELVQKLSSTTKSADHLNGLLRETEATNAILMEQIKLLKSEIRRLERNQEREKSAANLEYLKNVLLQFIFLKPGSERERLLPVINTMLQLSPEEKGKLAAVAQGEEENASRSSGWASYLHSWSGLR
UniProt P49356, sequence (P49356 whole entry, looked up): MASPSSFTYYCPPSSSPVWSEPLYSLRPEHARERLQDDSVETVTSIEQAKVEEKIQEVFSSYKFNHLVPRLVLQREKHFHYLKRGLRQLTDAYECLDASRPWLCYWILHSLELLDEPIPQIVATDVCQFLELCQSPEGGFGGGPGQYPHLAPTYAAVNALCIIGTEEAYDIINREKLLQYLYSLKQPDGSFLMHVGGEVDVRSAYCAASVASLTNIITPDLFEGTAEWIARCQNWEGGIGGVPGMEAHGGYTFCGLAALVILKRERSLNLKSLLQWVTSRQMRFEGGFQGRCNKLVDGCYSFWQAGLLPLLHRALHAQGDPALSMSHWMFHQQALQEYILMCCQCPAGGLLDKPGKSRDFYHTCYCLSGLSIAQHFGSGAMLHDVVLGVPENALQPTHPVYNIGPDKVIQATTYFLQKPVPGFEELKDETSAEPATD
UniProt Q92917, sequence (Q92917 whole entry, looked up): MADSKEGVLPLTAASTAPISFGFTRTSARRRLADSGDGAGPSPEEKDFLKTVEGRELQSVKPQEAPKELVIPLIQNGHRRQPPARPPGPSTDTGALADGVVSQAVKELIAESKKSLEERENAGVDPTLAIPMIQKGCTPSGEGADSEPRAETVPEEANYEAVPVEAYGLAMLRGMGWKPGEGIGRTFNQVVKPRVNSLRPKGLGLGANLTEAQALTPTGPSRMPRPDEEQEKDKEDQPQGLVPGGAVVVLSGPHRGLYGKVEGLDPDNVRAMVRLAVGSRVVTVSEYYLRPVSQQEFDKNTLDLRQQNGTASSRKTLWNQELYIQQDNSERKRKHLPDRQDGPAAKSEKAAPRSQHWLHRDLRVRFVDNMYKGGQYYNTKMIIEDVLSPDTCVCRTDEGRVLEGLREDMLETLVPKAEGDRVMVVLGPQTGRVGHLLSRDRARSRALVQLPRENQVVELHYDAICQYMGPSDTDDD
UniProt O95363, sequence (O95363 whole entry, looked up): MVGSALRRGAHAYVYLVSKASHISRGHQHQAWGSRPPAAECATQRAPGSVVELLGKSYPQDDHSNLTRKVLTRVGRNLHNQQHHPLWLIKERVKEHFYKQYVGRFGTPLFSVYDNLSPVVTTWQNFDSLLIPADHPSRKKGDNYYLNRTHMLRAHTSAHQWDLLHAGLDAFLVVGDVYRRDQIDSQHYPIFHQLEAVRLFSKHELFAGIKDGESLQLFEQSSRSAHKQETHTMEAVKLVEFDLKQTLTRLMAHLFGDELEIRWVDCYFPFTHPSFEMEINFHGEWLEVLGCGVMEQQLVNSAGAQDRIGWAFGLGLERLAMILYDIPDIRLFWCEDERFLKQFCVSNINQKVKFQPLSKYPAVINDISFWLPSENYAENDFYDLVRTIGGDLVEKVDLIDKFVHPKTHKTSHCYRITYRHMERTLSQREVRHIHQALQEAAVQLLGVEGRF
UniProt P01112, sequence (P01112 whole entry, looked up): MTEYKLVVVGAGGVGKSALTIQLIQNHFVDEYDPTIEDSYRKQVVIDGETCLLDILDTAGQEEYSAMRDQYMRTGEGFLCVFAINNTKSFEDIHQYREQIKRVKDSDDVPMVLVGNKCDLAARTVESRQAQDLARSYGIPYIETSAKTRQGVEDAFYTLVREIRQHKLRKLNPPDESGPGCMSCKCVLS

log2 fold change, inactive:
IGF2BP2 (UniProt Q9Y6M1) -0.191
FARS2 (UniProt O95363) 0.039
HECTD1 (UniProt Q9ULT8) -0.032
HRAS (UniProt P01112) -0.007
HMG20A (UniProt Q9NP66) -0.224
GCC2 (UniProt Q8IWJ2) 0.02
GAPVD1 isoform 6 (UniProt Q14C86) -0.016
GSTP1 (UniProt P09211) 0.038
GYS1 (UniProt P13807) -0.139
FBXO9 (UniProt Q9UK97) -0.093
HOMER1 (UniProt Q86YM7) 0.117
GLYR1 (UniProt Q49A26) -0.01
HIP1 (UniProt O00291) -0.002
HDGFL2 (UniProt Q7Z4V5) -0.048
GTF2E2 (UniProt P29084) 0.044
HIP1R (UniProt O75146) -0.013
FDFT1 (UniProt P37268) -0.047
HNRNPK isoform 2 (UniProt P61978) 0.017
GLRX3 (UniProt O76003) -0.014
HRC (UniProt P23327) 0.037
GNL1 (UniProt P36915) -0.03
GTF3C4 (UniProt Q9UKN8) -0.007
FECH isoform 2 (UniProt P22830) 0.248
GPD1 (UniProt P21695) 0.163
GPKOW (UniProt Q92917) 0.139
FBL (UniProt P22087) -0.097
GLUD2 (UniProt P49448) -0.028
HP1BP3 (UniProt Q5SSJ5) -0.087
HADHB (UniProt P55084) 0.108
HSPA8 (UniProt E9PK54) 0.062
FERMT3 (UniProt Q86UX7) -0.019
GDI1 (UniProt P31150) 0.01
FOXK1 (UniProt P85037) 0.184
FNTB (UniProt P49356) 0.251
